Hits are enriched below; roughly 6.1% of the tested compounds scored in any of these assays.
D1 PAM: Potentiators of Human D1 Dopamine Receptor: qHTS. HEK293 TREx D1 cells, calcium flux, dopamine EC20 potentiation. potentiation, % at 10 µM. 360,000 compounds, 0.036% hits; in the data active = potentiation above about 30%; note: 0% is about no effect
D1 agonist: Allosteric Agonists of the Human D1 Dopamine Receptor: qHTS; HEK293 T-REx D1 cells, calcium flux, agonist mode; 360,000 compounds, 1% hits; D(1A) dopamine receptor (Homo sapiens), P21728; activation, % at 2 µM; in the data active = activation above about 30%; note: 0% is about no effect
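Inducible HEK293 T-REx D1 cells, force-coupled to calcium signalling, were plated at 4000 cells/well with tetracycline and held overnight at 30 C. After no-wash calcium dye loading, compound-evoked calcium rise over 180 s flagged agonists.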
D1 antagonist: Antagonist of Human D 1 Dopamine Receptor: qHTS | D(1A) dopamine receptor (Homo sapiens), P21728 | HEK293 TREx D1 cells, calcium flux, dopamine EC80; hits give low values | activity change, negative = inhibition, % at 10 µM | 360,000 compounds, 3.2% hits; in the data active = activity change below about -30%; note: % is set by controls: 0 for no effect and ±100 for the full control effect
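Tetracycline-induced HEK293 T-REx cells with force-coupled D1 receptor were loaded with a no-wash calcium dye. Compound was added after a 10 s baseline and read kinetically for 180 s; EC80 dopamine was then added and calcium flux followed another 180 s.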
DRD3 antagonist: qHTS of D3 Dopamine Receptor Antagonist: qHTS; D(3) dopamine receptor (Homo sapiens), P35462; D3R cells, DiscoveRx beta-arrestin luminescence, antagonist mode; hits give low values; max response, negative = inhibition, %; 360,000 compounds, 2.5% hits; AID 652054, 2013; in the data active = max response below about -50%; inconclusive = no clear call, values can overlap the other calls; note: % is set by controls: 0 for no effect and ±100 for the full control effect
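Cells plated overnight at 1500 cells/well, then exposed to library compounds with dopamine controls for 90 minutes at 37 degrees C. DiscoveRx reagent added for 30–60 minutes at room temperature; luminescence read, quantitative HTS format.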
ERG Ets-DNA blk: qHTS for Small Molecule Inhibitors of the ERG Ets/DNA interaction; Transcriptional regulator ERG (Homo sapiens), P11308; fluorescence polarization, His-ERG Ets domain / labelled DNA; Potency, µM (series often up to 76.9 µM), for the others: at the highest dose FP activity, negative = inhibition, hits mostly inhibitors; 370,000 compounds, 0.028% hits; AID 624246, 2012; active = well fitted inhibition curve with a large enough effect in the polarisation, with a control signal flat; inconclusive = small, poorly fitted or top-dose-only effect, or effect the other way, or a change in a side signal; inactive = no such curve, though single readings can be large or run the other way; the % refers to the polarisation;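 note: polarization taken with two DNA probes labelled with fluorescein and Texas red; potency is the fitted concentration of half-maximal effect; % of control where 0% means no effect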
Target sequence (P11308 whole entry, looked up, the tested form may be a part): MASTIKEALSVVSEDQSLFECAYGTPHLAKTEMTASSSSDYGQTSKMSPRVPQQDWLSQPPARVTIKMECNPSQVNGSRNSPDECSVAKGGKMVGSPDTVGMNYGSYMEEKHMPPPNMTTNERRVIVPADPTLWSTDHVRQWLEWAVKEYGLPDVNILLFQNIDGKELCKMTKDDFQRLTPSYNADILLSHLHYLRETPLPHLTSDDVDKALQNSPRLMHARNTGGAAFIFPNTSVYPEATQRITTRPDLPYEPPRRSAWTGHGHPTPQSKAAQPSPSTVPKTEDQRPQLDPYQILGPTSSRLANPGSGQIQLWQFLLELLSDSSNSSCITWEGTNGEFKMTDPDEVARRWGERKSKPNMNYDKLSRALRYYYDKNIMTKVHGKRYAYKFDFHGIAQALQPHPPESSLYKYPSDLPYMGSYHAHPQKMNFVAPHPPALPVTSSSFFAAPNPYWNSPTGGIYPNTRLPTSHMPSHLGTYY
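His-tagged ERG Ets domain (1 uM in the protein solution; 300mM KCl, 50mM Tris-HCl, 1mM EDTA, 1mM DTT, pH 7.5) received compound, then a probe mix of 5 nM fluorescein-DNA and 100nM Texas-615-DNA. Fluorescence polarization was read for both dyes.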
D3 ag: qHTS of D3 Dopamine Receptor Agonist: qHTS. D3R DiscoveRx beta-arrestin cells, luminescence, 90 min. 410,000 compounds, 0.58% hits. max activation, %. AID 652048, 2013; in the data active = max activation above about 30%; note: 0% is about no effect
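Agonist mode: compounds and dopamine controls were applied to plated cells for 90 min at 37 degrees C after an overnight attachment at 1500 cells/well. Luminescent read-out followed 30 - 60 minutes at room temperature with DiscoveRx detection reagent.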
The depositor's hits bear a star; ? = inconclusive; / = not tested or not shown.

SMILES	D1 PAM	D1 agonist	D1 antagonist	DRD3 antagonist	ERG Ets-DNA blk	D3 ag
COc1ccc(NC(=S)N2CCCC2c2ccc(OC)c(OC)c2)cc1 (stereo unspecified)	2	2	2	6	2%	7
CCN(CC)C(=O)c1sc2c(c1C)c(=O)n(Cc1ccccc1)c(=O)n2Cc1ccc(Cl)cc1	2	4	6	/	6%	-9
O=C1NC[C@H](Cc2ccccc2)N(CC2CCN(CCc3ccc(-c4ccccc4)cc3)CC2)C1=O	/	/	/	-78*	12%	-46
O=C1c2cccc(NCCNCCO)c2C(=O)c2cccc(NCCNCCO)c21	/	/	/	0	/	-11
Cc1cccc(NC(=S)NCCc2ccc3c(c2)OCCO3)c1C	-6	4	-46*	15	7%	2
CCOC(=O)C1=CN(Cc2cccc(F)c2)S(=O)(=O)N(C)C1c1ccc(F)c(Cl)c1 (stereo unspecified)	/	/	/	-4	1%	-11
O=C(CNCC1CCCCC1)Nc1ccccc1N1CCCCC1	7	0	15	0	-9%	0
Cc1ccc(S(=O)(=O)Nc2cccc(-c3ccc(N4CCCCC4)nn3)c2)s1	-2	1	-80*	/	3%	1
NS(=O)(=O)c1ccc(Oc2ccc(S(N)(=O)=O)cc2)cc1	-10	12	6	-9	3%	5
CCC(CC)NCCOC(=O)c1ccc([N+](=O)[O-])cc1	0	2	-12	-11	-11%	-2
O=C(Nc1ccccc1F)c1ccc(CNS(=O)(=O)c2cccc(C(F)(F)F)c2)cc1	-9	5	-7	-17	-3%	-4
CCOc1ccc(CN2C(=O)c3ccccc3C2C(=O)NC(C)CC)cc1OC (stereo unspecified)	-8	2	8	-63*	5%	0
CCOC(=O)C1CCCN(Cc2ccc(OC)cc2OC)C1 (stereo unspecified)	-5	1	2	-52*	-4%	-8
O=C(O)c1ccccc1N/N=C/c1c(Sc2nnnn2-c2ccccc2)nc2ccccn2c1=O	-5	20	-43*	-8	52%	4
Cc1cc(C)cc(NC(=O)Cc2noc3ccccc23)c1	-2	-1	-63*	/	3%	-24
CCOC(=O)c1c(C)[nH]c(C(=O)NCc2ccco2)c1C	-6	0	-71*	/	/	/
Cn1cc(Cl)c(C(=O)Nc2cnn(Cc3ccc(F)cc3)c2)n1	-4	5	-42*	-6	4%	-5
O=C1N/C(=C/c2ccc(N3CCOCC3)o2)C(=O)N1c1cccc(Cl)c1	-10	1	/	-75*	30%	-12
CCOc1ccc(S(=O)(=O)N2CCCCC2)cc1NC(=O)C1CSC2(C)CCC(=O)N12 (stereo unspecified)	0	-1	6	2	-2%	1
COc1ccc(S(=O)(=O)n2nc(-c3cc(OC)c(OC)c(OC)c3)cc2N)cc1OC	1	2	-1	24	10%	0
CCCCCC(=O)NNC(=O)c1ccc(-c2ccccc2)cc1	-1	2	-3	30	0%	36*
O=c1[nH]c(-c2ccncc2)nc2ccccc12	0	3	-5	-18	-4%	-1
CCCCC(=O)Nc1ccc(C(=O)NCCc2ccccc2)cc1	-4	0	-1	-62*	-4%	-17
COc1ccc2c(c1)c(CC(=O)Nc1ccc(C(C)=O)cc1)c(C)n2C(=O)c1ccc(Cl)cc1	-1	1	-1	-30	-2%	-10
CCc1cc2c(-c3ccccc3)cc(=O)oc2c(CN2CCOCC2)c1O	2	55*	36	18	-10%	-3
SMILES	D1 PAM	D1 agonist	D1 antagonist	DRD3 antagonist	ERG Ets-DNA blk	D3 ag
Cc1cccc(C(=O)N2CCC(Cc3ccccc3)CC2)c1[N+](=O)[O-]	-6	1	-36*	-1	-2%	3
CCOC(=O)C1=C(Cc2ccc(OC)cc2)C(=O)c2ccccc2C1=O	-1	27	-9	-71*	5%	-35
COc1cccc(N(C(=O)Cn2nnc3ccccc32)C(C(=O)NCc2ccco2)c2cccnc2)c1 (stereo unspecified)	1	0	8	0	1%	13
CN(Cc1ccccc1)CC(O)COc1ccc(CNCc2ccc(Cl)s2)cc1 (stereo unspecified)	-5	54*	-41*	?	-2%	-2
CCN(CC)CCNC(=O)c1ccc(N2CCCCC2)c(NS(=O)(=O)c2ccc(C)cc2)c1	-4	4	4	-82*	8%	-13
O=C(Nc1cccc(F)c1)c1ccccc1	-8	1	-2	15	-8%	2
Cc1cccc(N(CC(=O)NCCSCc2ccccc2)S(C)(=O)=O)c1C	-4	0	8	13	3%	2
Cc1nn(-c2ccccc2)c2c1N(CCCC(=O)NCc1ccc(Cl)cc1)C(=O)CS2	-4	1	-48*	/	4%	-8
Clc1ccc2c(SCC3CO3)c3ccccc3nc2c1 (stereo unspecified)	/	/	/	-91*	-4%	-30
Cc1cc2c(C)nc(-c3ccccc3)nc2o1	-6	0	-50*	2	-4%	1
O=C(NNC1CC(=O)N(c2ccc(Br)cc2)C1=O)c1ccccn1 (stereo unspecified)	/	7	-19	?	3%	0
Cc1noc(C(=O)Nc2c(C)nn(Cc3ccccc3)c2C)c1Cl	-6	1	-51*	-19	-4%	3
Cc1ccccc1NS(=O)(=O)c1ccc2[nH]cc(C(=O)N3CCCCC3)c(=O)c2c1	1	0	8	/	0%	6
Cc1cccc2nc(-c3ccco3)oc(=O)c12	0	0	5	-3	4%	11
CCC1CCc2sc(C(=O)NCC(c3ccc(OC)cc3)N3CCOCC3)cc2C1 (stereo unspecified)	-9	0	6	-91*	-4%	-5
O=[N+]([O-])c1ccc(N/N=C/c2cccc(O)c2O)c(S(=O)(=O)N2CCOCC2)c1	-13	58*	-76*	-64*	-11%	-8
O=C(O)c1ccc(Cn2ccc3ccccc32)o1	-3	8	-36*	-4	-2%	8
COc1cc2c3nnc(-c4ccccc4)c-3cn(Cc3ccccc3F)c2cc1OC	-16	0	-28	-4	6%	-5

Source: PubChem
